The record followed here is ChEMBL document CHEMBL3988442, “University of Dundee, Small-Polar-MMV Screening Library” (2021).

Common to all, as to set-up: scale not given: direction of the effect not stated beside the values
In assay [1] the target is Protein translocase subunit SecA (Escherichia coli (strain K12)) (UniProt P10408). The assay can be described thus: Assay to Identify E. coli SecA ATPase Inhibitors. In kind it is functional. As to conditions: 30 µM.
Assay [2] addresses T1, Ubiquitin-activating enzyme e1, putative (Leishmania donovani (strain BPK282A1)) (UniProt E9BSI1).
T1 sequence (whole entry): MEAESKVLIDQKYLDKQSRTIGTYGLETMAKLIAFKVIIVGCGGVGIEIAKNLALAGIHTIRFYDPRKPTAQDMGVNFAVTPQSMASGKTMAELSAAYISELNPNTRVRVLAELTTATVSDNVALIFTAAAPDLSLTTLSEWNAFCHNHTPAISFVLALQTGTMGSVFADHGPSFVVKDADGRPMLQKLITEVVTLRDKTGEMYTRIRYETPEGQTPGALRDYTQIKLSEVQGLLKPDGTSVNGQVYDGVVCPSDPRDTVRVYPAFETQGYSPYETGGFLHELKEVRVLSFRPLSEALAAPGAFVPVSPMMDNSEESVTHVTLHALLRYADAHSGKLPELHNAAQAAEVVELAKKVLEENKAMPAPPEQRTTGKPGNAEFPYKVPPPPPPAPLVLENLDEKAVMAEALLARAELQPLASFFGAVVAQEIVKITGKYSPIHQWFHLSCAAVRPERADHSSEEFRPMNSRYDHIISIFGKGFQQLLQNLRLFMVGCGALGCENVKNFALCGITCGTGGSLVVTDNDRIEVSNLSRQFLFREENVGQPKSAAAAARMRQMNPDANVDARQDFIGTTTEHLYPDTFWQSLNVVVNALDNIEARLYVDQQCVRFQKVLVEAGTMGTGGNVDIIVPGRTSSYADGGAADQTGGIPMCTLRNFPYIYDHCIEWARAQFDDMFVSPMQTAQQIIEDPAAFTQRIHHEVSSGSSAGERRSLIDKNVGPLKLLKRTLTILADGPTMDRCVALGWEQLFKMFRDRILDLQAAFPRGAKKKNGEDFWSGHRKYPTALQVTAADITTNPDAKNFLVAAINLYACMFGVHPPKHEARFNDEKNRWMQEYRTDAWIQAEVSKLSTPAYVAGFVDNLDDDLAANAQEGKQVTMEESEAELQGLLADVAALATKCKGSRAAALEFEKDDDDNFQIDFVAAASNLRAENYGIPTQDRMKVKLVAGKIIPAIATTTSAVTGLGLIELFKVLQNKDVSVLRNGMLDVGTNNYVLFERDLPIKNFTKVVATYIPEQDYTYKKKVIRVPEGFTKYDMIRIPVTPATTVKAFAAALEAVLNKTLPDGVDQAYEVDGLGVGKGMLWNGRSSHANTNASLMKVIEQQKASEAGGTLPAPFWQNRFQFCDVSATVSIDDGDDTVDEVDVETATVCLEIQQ
The assay can be described thus: Leishmania donovani Ubiquitin Activating Enzyme (LdE1). It is filed as functional. As to conditions: 30 µM.

Assay [3] has as its target AMP-activated protein kinase, AMPK (Homo sapiens) (UniProt P54646+O43741+P54619+Q9UGJ0+Q9Y478+Q13131+Q9UGI9). The assay can be described thus: AMP-dependent Kinase enzyme assay. An in vitro enzyme assay that detects ADP turnover that is directly proportional to AMPK activity. This uses naive AMPK that is activated during the assay with MK-8722. As to conditions: 30 µM. In kind it is functional.

Assay [4] has as its target Sialic acid-binding Ig-like lectin 9 (Homo sapiens) (UniProt Q9Y336). The assay can be described thus: Hs-Siglec9 ALPHAscreen SOP 20170721. As to conditions: 10 µM.
Another assay relates to Trypanosoma cruzi. The assay can be described thus: Trypanosoma cruzi phosphomannomutase and mannose-1-phosphate guanylyltransferase assay. As to conditions: 10 µM. It is filed as functional.
For assay [5], the target named is T2, Arginase-2, mitochondrial (Homo sapiens) (UniProt P78540).
T2 sequence (whole entry): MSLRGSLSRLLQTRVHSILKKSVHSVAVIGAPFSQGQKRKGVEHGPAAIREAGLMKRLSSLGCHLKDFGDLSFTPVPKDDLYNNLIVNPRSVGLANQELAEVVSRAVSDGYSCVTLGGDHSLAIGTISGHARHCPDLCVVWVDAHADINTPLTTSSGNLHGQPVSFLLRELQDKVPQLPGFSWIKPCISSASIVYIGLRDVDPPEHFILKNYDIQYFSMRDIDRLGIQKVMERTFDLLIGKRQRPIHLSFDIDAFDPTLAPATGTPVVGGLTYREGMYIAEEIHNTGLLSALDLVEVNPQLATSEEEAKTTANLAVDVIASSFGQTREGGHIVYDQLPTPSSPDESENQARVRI
The assay can be described thus: in vitro enzyme assay to detect the production of urea directly proportional to the activity of Arginase II. Note: in the data most compounds retested in dose-response had high values. In kind it is functional.

Assay [6] has as its target T3, Proteasome subunit beta (Trypanosoma cruzi) (UniProt O96673).
T3 sequence (whole entry): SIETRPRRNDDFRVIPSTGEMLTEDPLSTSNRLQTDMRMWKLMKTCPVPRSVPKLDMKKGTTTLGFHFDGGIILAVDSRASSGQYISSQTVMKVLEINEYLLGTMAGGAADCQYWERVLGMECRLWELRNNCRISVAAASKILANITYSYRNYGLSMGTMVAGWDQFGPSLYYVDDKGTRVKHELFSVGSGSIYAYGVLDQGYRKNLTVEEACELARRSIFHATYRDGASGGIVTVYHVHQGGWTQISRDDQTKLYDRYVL
The assay can be described thus: Trypanosoma cruzi proteasome chymotrypsin-like activity (TcProtChymo) assay. Note: in the data most compounds retested in dose-response had high values. As to conditions: 9.37 µM. In kind it is functional.

The species entered for a further assay is Homo sapiens. The assay can be described thus: To identify inhibition of the IFN signalling (Jak-Stat) pathway via expression of an eGFP reporter gene under the control of an IFN-stimulated response element (ISRE) containing MxA promoter. It is filed as functional. As to conditions: 30 µM. For orientation: Reporter assays use an easily measured gene product as a stand-in for the process of interest.

Assay [7] addresses T4, Tyrosyl-tRNA synthetase, putative (Trypanosoma cruzi (strain CL Brener)) (UniProt Q4DSP6).
T4 sequence (whole entry): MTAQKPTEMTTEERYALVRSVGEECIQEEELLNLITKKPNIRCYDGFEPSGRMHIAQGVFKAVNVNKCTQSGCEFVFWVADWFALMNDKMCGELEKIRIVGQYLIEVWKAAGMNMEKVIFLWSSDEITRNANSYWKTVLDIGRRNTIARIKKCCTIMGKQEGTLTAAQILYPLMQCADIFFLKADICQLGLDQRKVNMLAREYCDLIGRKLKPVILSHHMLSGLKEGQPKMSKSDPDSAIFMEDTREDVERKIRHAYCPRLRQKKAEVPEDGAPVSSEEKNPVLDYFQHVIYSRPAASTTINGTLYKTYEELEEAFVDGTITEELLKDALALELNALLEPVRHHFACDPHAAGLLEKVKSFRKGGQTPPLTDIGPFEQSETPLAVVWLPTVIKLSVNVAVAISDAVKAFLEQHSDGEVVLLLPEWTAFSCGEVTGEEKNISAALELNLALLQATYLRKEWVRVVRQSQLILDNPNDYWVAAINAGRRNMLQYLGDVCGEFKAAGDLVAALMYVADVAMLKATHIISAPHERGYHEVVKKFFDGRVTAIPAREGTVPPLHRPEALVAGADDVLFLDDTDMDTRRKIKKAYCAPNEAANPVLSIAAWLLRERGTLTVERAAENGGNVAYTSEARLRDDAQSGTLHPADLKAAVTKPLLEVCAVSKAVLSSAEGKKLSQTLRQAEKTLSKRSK
The assay can be described thus: Trypanosoma cruzi tyrosyl tRNA synthetase (TcYRS) _High Tyrosine SOP. Note: in the data most compounds retested in dose-response had high values. It is filed as functional. The note with it: 30 µM.

The target of assay [8] is T4, Tyrosyl-tRNA synthetase, putative (Trypanosoma cruzi (strain CL Brener)). The assay can be described thus: Trypanosoma cruzi tyrosyl tRNA synthetase (TcYRS) SOP. It is filed as functional. The note with it: 30 µM.
The target of assay [9] is Chromo domain-containing protein 1 (Saccharomyces cerevisiae (strain ATCC 204508 / S288c) (Baker's yeast)) (UniProt P32657). The assay can be described thus: ScCHD-1 Enzyme Inhibition Assay. Note: in the data most compounds retested in dose-response had high values. It is filed as functional. The note with it: 30 µM.
Chromo domain-containing protein 1 (Saccharomyces cerevisiae (strain ATCC 204508 / S288c) (Baker's yeast)), sequence (P32657 whole entry, the tested form may be a part): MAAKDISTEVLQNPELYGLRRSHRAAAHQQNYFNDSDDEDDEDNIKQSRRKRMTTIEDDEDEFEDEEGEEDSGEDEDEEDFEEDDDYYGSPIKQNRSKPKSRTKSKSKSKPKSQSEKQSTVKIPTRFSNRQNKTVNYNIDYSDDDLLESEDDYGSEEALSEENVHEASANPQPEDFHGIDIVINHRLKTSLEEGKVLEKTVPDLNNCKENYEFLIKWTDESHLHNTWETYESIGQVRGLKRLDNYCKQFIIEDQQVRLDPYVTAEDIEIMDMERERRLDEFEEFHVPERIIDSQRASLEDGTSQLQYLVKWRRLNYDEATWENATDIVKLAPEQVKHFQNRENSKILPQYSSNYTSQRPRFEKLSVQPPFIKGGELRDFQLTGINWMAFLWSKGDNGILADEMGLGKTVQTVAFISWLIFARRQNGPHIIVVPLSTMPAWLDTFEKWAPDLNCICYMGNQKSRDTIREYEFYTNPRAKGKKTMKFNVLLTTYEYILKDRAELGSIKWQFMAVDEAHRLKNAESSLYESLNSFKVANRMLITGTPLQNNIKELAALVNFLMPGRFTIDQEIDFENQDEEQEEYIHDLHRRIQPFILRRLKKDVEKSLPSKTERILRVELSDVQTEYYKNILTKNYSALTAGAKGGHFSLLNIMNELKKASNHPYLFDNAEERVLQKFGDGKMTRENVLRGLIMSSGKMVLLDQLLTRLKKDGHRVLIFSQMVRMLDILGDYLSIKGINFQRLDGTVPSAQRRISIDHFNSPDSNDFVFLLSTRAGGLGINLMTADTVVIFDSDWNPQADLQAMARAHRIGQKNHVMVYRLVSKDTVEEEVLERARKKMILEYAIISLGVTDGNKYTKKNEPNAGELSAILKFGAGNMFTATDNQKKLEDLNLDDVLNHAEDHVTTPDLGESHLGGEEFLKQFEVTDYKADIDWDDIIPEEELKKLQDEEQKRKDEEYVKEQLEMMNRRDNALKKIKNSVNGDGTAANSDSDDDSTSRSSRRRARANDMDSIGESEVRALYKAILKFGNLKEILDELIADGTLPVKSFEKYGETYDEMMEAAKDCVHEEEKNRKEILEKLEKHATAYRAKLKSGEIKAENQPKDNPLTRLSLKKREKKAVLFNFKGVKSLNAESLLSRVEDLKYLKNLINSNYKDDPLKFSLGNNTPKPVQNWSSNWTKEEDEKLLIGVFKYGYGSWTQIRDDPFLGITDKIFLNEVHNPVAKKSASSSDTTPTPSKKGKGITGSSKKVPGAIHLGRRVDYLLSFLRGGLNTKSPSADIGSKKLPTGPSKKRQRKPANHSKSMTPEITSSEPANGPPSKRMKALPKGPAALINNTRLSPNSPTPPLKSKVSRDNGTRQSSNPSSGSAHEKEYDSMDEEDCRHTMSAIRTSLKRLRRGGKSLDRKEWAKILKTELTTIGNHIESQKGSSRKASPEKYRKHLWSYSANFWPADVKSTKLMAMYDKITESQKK
The next assay relates to N/A. The assay can be described thus: Trypanosoma cruzi proteasome luciferase counter-screen. It is filed as functional. The note with it: 9.37 µM. Background: Counterscreens check selectivity or assay interference.

Where “and” joins values, the source holds several entries; their conditions need not be identical. Equal entries are not always repeated. For part of these data: Measured potencies and affinities stand elsewhere.

Protein translocase subunit SecA (Escherichia coli (strain K12)), sequence (P10408 whole entry): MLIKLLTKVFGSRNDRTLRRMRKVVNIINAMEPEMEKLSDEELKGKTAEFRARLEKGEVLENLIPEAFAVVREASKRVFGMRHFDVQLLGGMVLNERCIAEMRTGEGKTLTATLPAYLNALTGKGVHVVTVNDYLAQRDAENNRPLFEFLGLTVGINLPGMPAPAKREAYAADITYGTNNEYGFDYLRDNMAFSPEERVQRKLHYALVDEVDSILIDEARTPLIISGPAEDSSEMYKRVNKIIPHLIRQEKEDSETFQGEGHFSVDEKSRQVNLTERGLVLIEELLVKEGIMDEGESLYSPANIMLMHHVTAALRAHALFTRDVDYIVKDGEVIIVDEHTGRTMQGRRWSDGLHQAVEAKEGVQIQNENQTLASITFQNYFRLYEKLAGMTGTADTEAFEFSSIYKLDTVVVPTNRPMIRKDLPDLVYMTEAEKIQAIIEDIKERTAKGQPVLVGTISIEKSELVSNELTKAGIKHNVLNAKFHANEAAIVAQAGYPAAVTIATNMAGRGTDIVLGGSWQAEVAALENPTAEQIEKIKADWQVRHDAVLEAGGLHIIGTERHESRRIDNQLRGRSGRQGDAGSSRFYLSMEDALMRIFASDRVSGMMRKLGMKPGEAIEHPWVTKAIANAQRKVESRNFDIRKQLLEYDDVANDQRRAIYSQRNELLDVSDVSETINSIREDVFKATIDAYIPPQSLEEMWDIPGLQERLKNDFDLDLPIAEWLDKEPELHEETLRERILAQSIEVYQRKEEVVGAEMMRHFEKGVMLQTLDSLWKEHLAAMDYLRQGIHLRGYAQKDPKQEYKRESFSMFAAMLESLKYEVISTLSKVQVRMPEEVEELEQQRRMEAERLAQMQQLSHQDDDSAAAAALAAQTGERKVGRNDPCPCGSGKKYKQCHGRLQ
Sialic acid-binding Ig-like lectin 9 (Homo sapiens), sequence (Q9Y336 whole entry): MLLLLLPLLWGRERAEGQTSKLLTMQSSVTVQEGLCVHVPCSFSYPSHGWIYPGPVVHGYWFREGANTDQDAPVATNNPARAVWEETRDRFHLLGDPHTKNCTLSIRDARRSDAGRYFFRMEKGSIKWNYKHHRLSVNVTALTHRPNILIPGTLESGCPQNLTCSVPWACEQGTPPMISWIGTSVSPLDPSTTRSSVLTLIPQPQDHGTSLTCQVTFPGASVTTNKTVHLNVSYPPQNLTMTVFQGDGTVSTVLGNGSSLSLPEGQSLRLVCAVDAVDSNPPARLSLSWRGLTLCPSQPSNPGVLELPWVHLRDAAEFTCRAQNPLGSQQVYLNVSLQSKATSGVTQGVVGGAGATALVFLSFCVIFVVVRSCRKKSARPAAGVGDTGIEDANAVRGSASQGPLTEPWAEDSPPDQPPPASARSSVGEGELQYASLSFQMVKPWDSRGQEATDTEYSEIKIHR

For the molecule `O=C(Cn1nc2c(cc1=O)CCCC2)N[C@@H](C(=O)O)c1ccccc1`, the Percent Effect was -1.59% in assay [1]; 9.33% in [2]; 0.931% in [3]; 7.75% in assay [4]; 3.34% in the assay with Trypanosoma cruzi; 8.11% in [5] (30 µM). Besides, the Percent Effect in assay [5] (33.3 µM) was 0.176%; in [6] it was 12.2%; in the assay filed under Homo sapiens, 14.1%; in assay [7], 10.6%; in [8], 20.5%; in [9], -5.57%.
Turning to `CN(C)CCCNC(=O)c1cc(Br)c2c(c1)OCCO2`, the Percent Effect in assay [1] was -3.75%; in [2], 5.33%; in assay [3], -4%; in assay [4], 10%; in the assay with Trypanosoma cruzi, 3.6%; in assay [5] (30 µM), -0.54%. Further, the Percent Effect was 18.2% in assay [5] (33.3 µM); 6.28% in [6]; -10% in the assay listed under Homo sapiens; 4.92% in [7]; 18.5% in assay [8]; -7.32% in [9].
For the molecule `CCC(C(=O)NCc1ccncc1)N(c1ccc(OC)cc1)S(C)(=O)=O` (stereo unspecified), the Percent Effect in assay [1] is -4.48%; in [2] it was 2.67%; in [3], -7.64%; in assay [4], 14%; in the assay on Trypanosoma cruzi, 4.97%; in assay [5] (30 µM) it was 2.7%. Further, the Percent Effect was 3.65% in assay [5] (33.3 µM); 2.27% in [6]; 6.36% in the assay listed under Homo sapiens; 4.92% in assay [7]; 8.64% in [8]; -13.6% in assay [9].
As for `COCCC(=O)N1CCC2(COCc3c(C)nc(NCC4CC4)nc32)C1` (stereo unspecified), the Percent Effect in [1] is -1.4%; in assay [2], 13.3%; in [3] it was 11.3%; in assay [4], 1.42%; in the assay with Trypanosoma cruzi, -5.32%; in assay [5] (30 µM) it was 4.87%. Besides, the Percent Effect is -3.03% in assay [5] (33.3 µM); 15.4% in [6]; 4.83% in the assay filed under Homo sapiens; 1.06% in assay [7]; 11.5% in assay [8]; -2.58% in assay [9].
On to `COc1ccc(C2SC(C)=Nc3c2c(=O)[nH]n3C2CCCCC2)cc1O` (stereo unspecified), for which the Percent Effect in assay [1] was 1.71%; in [2], 17.3%; in assay [3], 0.637%; in [4], -1.4%; in the assay with Trypanosoma cruzi, 0.786%; in assay [5] (30 µM) it was -3.78%. In addition, the Percent Effect in assay [5] (33.3 µM) was -25.2%; in [6] it was 15.3%; in the assay filed under Homo sapiens it was 39.9%; in [7], 43.4%; in [8], 48.7%; in assay [9] it was -12.8%.
For the molecule `CNC(=O)[C@H]1C[C@@H]2CN(C(=O)c3cscn3)C[C@@H]2N1S(C)(=O)=O`, the Percent Effect is -2.22% in assay [1]; 5.33% in assay [2]; 0.103% in assay [3]; 9.01% in [4]; -4.05% with Trypanosoma cruzi; 4.87% in [5] (30 µM). Besides, the Percent Effect was -27.1% in [5] (33.3 µM); 5.64% in [6]; -13% in the assay listed under Homo sapiens; 4.17% in assay [7]; -52.5% in assay [8]; -3.61% in assay [9].
On to `CNC(=O)N1CC[C@@H]2CN(Cc3cccnc3)S(=O)(=O)[C@@H]2CC1`, for which the Percent Effect in [1] is -2.59%; in assay [2] it was 8.11%; in [3], 4.84%; in assay [4], -4.72%; with Trypanosoma cruzi, 1.27%; in assay [5] (33.3 µM), 0.319%. For the same molecule, the Percent Effect in [6] is 11.4% and 31.6% and 11.9%; in the assay on N/A, 5.24% and 4.76%; in the assay listed under Homo sapiens it was -15.6%; in assay [7] it was 0%; in assay [8] it was 15.4%; in assay [9], 0.163%.
Take `Cc1cc(C(C)C(=O)N2CCCN(Cc3cscn3)CC2)c(C)o1` (stereo unspecified): the Percent Effect in assay [1] was -0.889%; in [2], 21.1%; in assay [3], -6.33%; in [4], 21.4%; in the assay with Trypanosoma cruzi, 1.5%; in [5] (33.3 µM) it was -4.98%. In addition, the Percent Effect was 31.9% and 34.8% and 34.4% in assay [6]; 4.24% and 9.24% in the assay on N/A; 23.1% in the assay listed under Homo sapiens; 3.43% in assay [7]; 17.1% in [8]; -9.64% in [9].
